This is part of a sample that, as a whole, favours compounds with a hit. Of some 83,000 tested, about 20% had one in any assay.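 Note: values are percent growth. 100 is the growth of untreated cells, values between 100 and 0 indicate rising inhibition; between -100 and 0 indicates cell death.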 Activity calls are given as the source filed them. Rule for the calls: active = growth percent below 10; inactive = the rest.
Assays:
Experiment in all cases: NCI-60 one-dose screen, 48 h (100 = growth as untreated, 0 = no growth, -100 = all killed)
Conditions in all cases: 10 µM unless noted
[1] = system: NCI-H23 lung
[2] = system: NCI-H226 lung
[3] = system: NCI-H322M lung
[4] = system: HOP-62 NSCLC
[5] = system: NCI-H460 lung
[6] = system: HOP-92 NSCLC
[7] = system: NCI-H522 lung
[8] = system: A549/ATCC NSCLC
[9] = system: 786-0 renal
[10] = system: COLO 205 colon

Measured: growth

Cc1ccc(S(=O)(=O)n2cc(CNc3ccc(N4CCOCC4=O)cc3)c3ccccc32)cc1
active: [7] -10.5%
inactive: [1] 87.8% | [2] 92.4% | [3] 100% | [4] 84.6% | [5] 99.8% | [6] 38.6% | [8] 103% | [9] 92.3% | [10] 85.1%

O=C(O)c1ccc2c(c1)CCC2
inactive: [1] 108% | [2] 104% | [3] 106% | [4] 114% | [5] 115% | [6] 117% | [7] 104% | [8] 104% | [9] 105% | [10] 104%

CCN(CC)CCN1C(=O)c2c(c(C)c3c(oc4cc(O)ccc43)c2C)C1=O
active: [5] -69% | [7] -37.1% | [8] -65.3% | [9] -80.9%
inactive: [1] 92.7% | [2] 29.2% | [3] 89.1% | [4] 93.1% | [6] 72.1% | [10] 12.8%

CCSC1=NC2C(N(CC)C(=O)N2CC)N1/N=C/C=C/c1ccccc1[N+](=O)[O-] (stereo not given)
inactive: [1] 21.9% | [2] 47.1% | [3] 31.2% | [4] 33.7% | [6] 19.8% | [8] 19% | [9] 19%
active: [5] 1.33% | [7] -1.31% | [10] 3.83%

N#CCN1C(=O)C2C3=C(CCCC3)SC2N=C1CN1CCCC1 (stereo not given)
active: [6] -1.97%
inactive: [1] 97.9% | [2] 87.5% | [3] 91.2% | [4] 89.6% | [5] 117% | [7] 92.5% | [8] 93.1% | [9] 92% | [10] 122%

CN(C)c1ccc(-c2ccc3[nH]c(=O)nc(-c4ccccc4)c3c2)cn1
inactive: [1] 62.1% | [2] 66.6% | [3] 77.5% | [4] 63% | [5] 18.3% | [6] 59.1% | [7] 19.2% | [8] 58.3% | [9] 44.5% | [10] 37.1%

C[n+]1cc2cc(C(N)=O)[nH]c3c(=N)c(Cl)c(N)c1c23
inactive: [1] 56.6% | [2] 57.1% | [3] 80.5% | [4] 37.9% | [5] 23.8% | [6] 80% | [7] 35.2% | [8] 26.3% | [9] 49.1% | [10] 44.1%

O=S(=O)(NCCCNc1cc(-c2c(-c3cccc(O)c3)nc3sccn23)ccn1)c1cccc(Cl)c1
inactive: [1] 49.1% | [2] 61.5% | [3] 85.5% | [4] 72.8% | [5] 47.3% | [6] 111% | [7] 44.1% | [8] 66.5% | [9] 54.8% | [10] 46.3%

C=CCn1c(C)nc2cc(Nc3nc(N4CCCC4)nc4ccccc34)ccc21
inactive: [1] 88.6% | [2] 97.7% | [3] 113% | [4] 90.6% | [5] 81.2% | [6] 81.3% | [7] 127% | [8] 74.6% | [9] 75.9% | [10] 92.6%

N[C@@H](CCCCNCC(=O)O)C(=O)O
inactive: [1] 95.1% | [2] 98.4% | [3] 110% | [4] 101% | [5] 103% | [6] 64.5% | [7] 96.3% | [8] 101% | [9] 97.2% | [10] 111%

COC(=O)c1ccc(CSc2nnc(-c3c(C)nc4ccc(C)cn34)o2)cc1
inactive: [1] 85.9% | [2] 95.2% | [3] 98.2% | [4] 89.6% | [5] 109% | [6] 92% | [7] 83.5% | [8] 103% | [9] 91.8% | [10] 117%

O=Cc1c[nH]c2ccc(-c3csc4ccccc34)cc12
inactive: [1] 58% | [2] 73.8% | [3] 83.2% | [4] 42.8% | [5] 29.3% | [6] 55.9% | [7] 41.3% | [8] 48.1% | [9] 58.4% | [10] 71.6%

O=C(/C=C/c1c(Cl)nc2sccn12)c1nccs1
inactive: [1] 94.2% | [2] 83.4% | [3] 104% | [4] 88.2% | [5] 92.7% | [6] 63.8% | [7] 72.4% | [8] 88% | [9] 102% | [10] 104%

OC(COc1ccccc1Cl)COc1ccccc1Cl
inactive: [1] 94.1% | [2] 95.3% | [3] 110% | [4] 117% | [5] 107% | [6] 102% | [7] 88.3% | [8] 93.2% | [9] 103% | [10] 112%

Cn1c2c(c3ccc(Cl)c(Cl)c31)C(C#N)C1(CCNCC1)NC2=O (stereo not given)
active: [10] -76.6%
inactive: [1] 72.6% | [2] 44.1% | [3] 55.3% | [4] 23.8% | [5] 18.3% | [6] 21.9% | [7] 47.3% | [8] 31.2% | [9] 54.5%

O=C1OC(c2nc3ccccc3s2)=C/C1=C\c1ccc(O)cc1
inactive: [1] 98.9% | [2] 99.5% | [3] 110% | [4] 91.8% | [5] 101% | [6] 87.9% | [7] 91.4% | [8] 109% | [9] 107% | [10] 102%

COc1ccc(C2C(c3nn[nH]n3)=C(N)Oc3c2ccc2ccccc32)cc1 (stereo not given)
inactive: [1] 69.1% | [2] 82.4% | [3] 85.1% | [4] 70.3% | [5] 53.7% | [6] 77.1% | [7] 23.9% | [8] 72.5% | [9] 79.2% | [10] 92.5%

COc1ccc(C2=Nc3c(N)ncnc3NC(c3ccc4c(c3)OCO4)C2)cc1 (stereo not given)
inactive: [1] 69.7% | [2] 85.5% | [3] 99.4% | [4] 68.1% | [5] 102% | [6] 45.4% | [7] 87.4% | [8] 89.3% | [9] 55.6% | [10] 102%

Cc1ccc2nc3ccccc3c(NCc3ccccc3)c2c1
active: [6] -6.69% | [10] 8.06%
inactive: [1] 35.8% | [2] 49.8% | [3] 40.8% | [4] 43.5% | [5] 17.1% | [7] 37% | [8] 40.2% | [9] 34.3%

Clc1cccc(Cl)c1C(Nc1nc2ccccc2s1)Nc1nc2ccccc2s1
inactive: [1] 101% | [2] 89.9% | [3] 106% | [4] 99.7% | [5] 105% | [6] 17.3% | [7] 90.8% | [8] 106% | [9] 110% | [10] 114%

C[C@@]1(CCC#N)[C@H]2CC[C@@H]3[C@H]4[C@H](C(=O)/C=C/c5cccnc5)CC[C@]4(C#N)CC[C@@]3(C)[C@]2(C)CC[C@H]1C(=O)/C=C/c1cccnc1
inactive: [1] 62.8% | [2] 65.5% | [3] 97.7% | [4] 73.2% | [5] 75.2% | [6] 80.7% | [7] 37.9% | [8] 71.9% | [9] 77.9% | [10] 71.7%

Cc1cc(NCCCCNc2ccnc3cc(Cl)ccc23)nc(Nc2ccc(C(=O)N3CCCCC3)cc2)n1
inactive: [1] 41.3% | [2] 98.6% | [3] 22.9% | [4] 21.2% | [6] 63.6% | [8] 13.1%
active: [5] 6.46% | [7] -42.2% | [9] -87.6% | [10] -67.8%

CCN(CC)CCn1nc2c3c(cccc3c1=O)-c1ccccc1-2
inactive: [1] 23.7% | [3] 30.6% | [4] 11.1% | [7] 10.8% | [9] 33.3% | [10] 15.8%
active: [2] -39.9% | [5] 3.42% | [6] -6.84% | [8] 1.36%

Fc1cnc(NC2CC2)nc1-c1cnc2ccc(N3CCOCC3)cn12
active: [1] -7.34% | [2] 0.213% | [3] 4.31% | [4] 9.8% | [5] 4.3% | [6] 1.51% | [7] -18.5% | [8] 3.21% | [10] -22.1%
inactive: [9] 11.2%

CCC(CO)Nc1nc2ccc(Cl)cc2c2ccccc12 (stereo not given)
inactive: [1] 73.9% | [2] 65.3% | [3] 47.2% | [4] 60.3% | [5] 25.1% | [6] 48.9% | [7] 58.6% | [8] 55.3% | [9] 41.6% | [10] 86.4%

COc1nc2c(c(=O)n1C)CN(c1ccccc1)C(=O)CN2C
inactive: [1] 56.9% [100 µM] | [2] 52.3% [100 µM] | [3] 62.1% [100 µM] | [4] 63.6% [100 µM] | [5] 59.4% [100 µM] | [6] 56.9% [100 µM] | [7] 67% [100 µM] | [8] 55.7% [100 µM] | [9] 55.2% [100 µM] | [10] 68.8% [100 µM]

COc1ccc(-c2csc(C3=C(O)CN(C(C)C)C3=N)n2)cc1OC
inactive: [1] 101% | [2] 84.4% | [3] 91.6% | [4] 87% | [5] 120% | [6] 43% | [7] 89.1% | [8] 88.7% | [9] 89.7% | [10] 128%

From PubChem BioAssay (NCI)
